# PubChem BioAssay (NCATS)
# Records with an inconclusive call do not appear. Active and inactive are the calls of the source. Unless noted, calls follow the shape of the full dose curve.
# Assays:
# [1] = qHTS drug screen for cell cycle checkpoint inhibitors in PARPi-resistant BRCA-mutant ovarian cancer cell lines. (AID 1963452); conditions: PEO1/OlaR viability, CellTiter-Glo luminescence, 96 h; for Z-AUC: stronger effect = lower value; also: potency is read from the fitted curve at half-maximal effect
# Summary of the method: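 PEO1, PEO4 and PEO1/OlaR ovarian cancer cells, 600 per well, exposed 96 h at 37C to a dilution series. Viability read by CellTiter-Glo luminescence, normalized to DMSO and empty wells; activity summarized as Z-AUC.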
# [2] = qHTS for identification of novel therapeutic agents for treatment of microphthalmiaassociated transcription factor (MiT) renal cell carcinoma (RCC) (AID 1963991); conditions: CellTiter-Glo, 48 h; for z-score: stronger effect = lower value; for Potency: active = Z-AUC below -0.8 in all three lines; also: potency is read from the fitted curve at half-maximal effect
# Summary of the method: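 Three TFE3-fusion RCC cell lines (UOK109, UOK124, UOK145), 500 cells/well, were exposed to the 1912-compound MIPE 4.0 library for 48 hours at 37 C. Viability was read by CellTiter-Glo luminescence, normalised to DMSO (100%) and empty wells (0%), with 11-concentration curve fits.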
# [3] = qHTS profiling for inhibitors of Plasmodium falciparum proliferation (AID 504749; active = well fitted inhibition curve with a large enough effect;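 also: 0% = DMSO vehicle and full inhibition = artemisinin control; nearly all actives have a fitted effect of over 60% in size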); conditions: P. falciparum in erythrocytes, SYBR Green DNA, 72 h, at 28.7 µM (top of the series)
# Summary of the method: (§1)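 Three-day growth assay of blood-stage parasites in erythrocytes (0.3% parasitemia, 2.5% hematocrit) at 37 C, 5% CO2, quantified by SYBR Green DNA staining after overnight detergent lysis.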
# 3D7 = experiment: as above; conditions: P. falciparum in erythrocytes, SYBR Green DNA, 72 h; series mostly up to 28.7 µM
# Summary of the method: as §1
# 7G8 = experiment: as above; conditions: P. falciparum in erythrocytes, SYBR Green DNA, 72 h; series mostly up to 28.7 µM
# Summary of the method: as §1
# AA1029 = experiment: as above; conditions: P. falciparum in erythrocytes, SYBR Green DNA, 72 h; series mostly up to 28.7 µM
# Summary of the method: as §1
# AS120 = experiment: as above; conditions: P. falciparum in erythrocytes, SYBR Green DNA, 72 h; series mostly up to 28.7 µM
# Summary of the method: as §1
# ATS189 = experiment: as above; conditions: P. falciparum in erythrocytes, SYBR Green DNA, 72 h; series mostly up to 28.7 µM
# Summary of the method: as §1
# ATS95 = experiment: as above; conditions: P. falciparum in erythrocytes, SYBR Green DNA, 72 h; series mostly up to 28.7 µM
# Summary of the method: as §1
# C2A = experiment: as above; conditions: P. falciparum in erythrocytes, SYBR Green DNA, 72 h; series mostly up to 28.7 µM
# Summary of the method: as §1
# CP185 = experiment: as above; conditions: P. falciparum in erythrocytes, SYBR Green DNA, 72 h; series mostly up to 28.7 µM
# Summary of the method: as §1
# CP191 = experiment: as above; conditions: P. falciparum in erythrocytes, SYBR Green DNA, 72 h; series mostly up to 28.7 µM
# Summary of the method: as §1
# CP192 = experiment: as above; conditions: P. falciparum in erythrocytes, SYBR Green DNA, 72 h; series mostly up to 28.7 µM
# Summary of the method: as §1
# CP194 = experiment: as above; conditions: P. falciparum in erythrocytes, SYBR Green DNA, 72 h; series mostly up to 28.7 µM
# Summary of the method: as §1
# CP201 = experiment: as above; conditions: P. falciparum in erythrocytes, SYBR Green DNA, 72 h; series mostly up to 28.7 µM
# Summary of the method: as §1
# CP211 = experiment: as above; conditions: P. falciparum in erythrocytes, SYBR Green DNA, 72 h; series mostly up to 28.7 µM
# Summary of the method: as §1
# CP215 = experiment: as above; conditions: P. falciparum in erythrocytes, SYBR Green DNA, 72 h; series mostly up to 28.7 µM
# Summary of the method: as §1
# CP217 = experiment: as above; conditions: P. falciparum in erythrocytes, SYBR Green DNA, 72 h; series mostly up to 28.7 µM
# Summary of the method: as §1
# CP237 = experiment: as above; conditions: P. falciparum in erythrocytes, SYBR Green DNA, 72 h; series mostly up to 28.7 µM
# Summary of the method: as §1
# CP238 = experiment: as above; conditions: P. falciparum in erythrocytes, SYBR Green DNA, 72 h; series mostly up to 28.7 µM
# Summary of the method: as §1
# [4] = measured here: PEO1 parental Z-AUC
# [5] = TFE3-RCC UOK109 viability, measured here: UOK109 Z-AUC
# [6] = TFE3-RCC viability, measured here: UOK124 Z-AUC
# [7] = TFE3-RCC viability, measured here: UOK145 Z-AUC
structure (smiles),measurement,setting,value
Cc1cc(NC(=O)Nc2ccc(N(C)C)cc2)c2cc(F)cc(F)c2n1,Z-AUC,[1],-0.154 (inactive)
same,Z-AUC,[1]; [4],-0.66
same,Z-AUC,[1]; measured here: PEO4 Z-AUC,-0.472
same,z-score,[2]; [5],1.14
same,z-score,[2]; [6],0.89
same,z-score,[2]; [7],1.08
CC[C@H](C=C[C@@H](C)[C@H]1CC[C@H]2[C@@H]3CC=C4C[C@@H](O)CC[C@]4(C)[C@@H]3CC[C@]12C)C(C)C,Z-AUC,[1],0.764 (inactive)
same,Z-AUC,[1]; [4],1.79
same,Z-AUC,[1]; measured here: PEO4 Z-AUC,1.84
same,z-score,[2]; [5],0.875
same,z-score,[2]; [6],0.915
same,z-score,[2]; [7],1.02
C#CCN(C)CC1=Cc2ccccc2Oc2ccccc21,Z-AUC,[1],-0.343 (inactive)
same,Z-AUC,[1]; [4],-0.493
same,Z-AUC,[1]; measured here: PEO4 Z-AUC,-0.09
same,z-score,[2]; [5],-0.41
same,z-score,[2]; [6],0.413
same,z-score,[2]; [7],-1.17
CC(C)Oc1cc(Nc2nc(N[C@@H](C)c3ccc(F)cn3)ncc2Cl)[nH]n1,Z-AUC,[1],-1.59 (inactive)
same,Z-AUC,[1]; [4],-1.36
same,Z-AUC,[1]; measured here: PEO4 Z-AUC,-0.661
CC(C)CNc1ccnc(NCc2csc(-c3ccccc3)n2)n1,Z-AUC,[1],-1 (inactive)
same,Z-AUC,[1]; [4],-0.906
same,Z-AUC,[1]; measured here: PEO4 Z-AUC,-0.83
Cn1cc(-c2ccc3nnc(Sc4ccc5ncccc5c4)n3n2)cn1,Z-AUC,[1],1.3 (inactive)
same,Z-AUC,[1]; [4],1.65
same,Z-AUC,[1]; measured here: PEO4 Z-AUC,1.9
O=C(NC[C@H](O)CO)c1ccncc1Nc1ccc(I)cc1F,Z-AUC,[1],-0.995 (inactive)
same,Z-AUC,[1]; [4],-0.351
same,Z-AUC,[1]; measured here: PEO4 Z-AUC,-0.367
COc1nc(C)cnc1NS(=O)(=O)c1cccnc1-c1ccc(-c2nnco2)cc1,Z-AUC,[1],1.25 (inactive)
same,Z-AUC,[1]; [4],1.67
same,Z-AUC,[1]; measured here: PEO4 Z-AUC,1.16
same,z-score,[2]; [5],1.22
same,z-score,[2]; [6],0.956
same,z-score,[2]; [7],0.662
NCc1c[nH]c(=S)n1[C@H]1CCc2c(F)cc(F)cc2C1,Z-AUC,[1],-0.555 (inactive)
same,Z-AUC,[1]; [4],-0.422
same,Z-AUC,[1]; measured here: PEO4 Z-AUC,-0.786
O=C(O)Cc1cccc(OCCCN(Cc2cccc(C(F)(F)F)c2Cl)CC(c2ccccc2)c2ccccc2)c1,Z-AUC,[1],-0.299 (inactive)
same,Z-AUC,[1]; [4],0.225
same,Z-AUC,[1]; measured here: PEO4 Z-AUC,0.165
same,z-score,[2]; [5],-0.604
same,z-score,[2]; [6],0.0786
same,z-score,[2]; [7],0.416
CNC(=O)c1c(-c2ccc(F)cc2)oc2cc(N(CCO)S(C)(=O)=O)c(C3CC3)cc12,Z-AUC,[1],0.51 (inactive)
same,Z-AUC,[1]; [4],0.436
same,Z-AUC,[1]; measured here: PEO4 Z-AUC,0.532
CC1(C)CC(=O)c2c(C(F)(F)F)nn(-c3ccc(C(N)=O)c(NC4CCC(O)CC4)c3)c2C1 (centres undefined),Potency,[1],219 nM (active)
same,Z-AUC,[1]; [4],-1.53
same,Z-AUC,[1]; measured here: PEO4 Z-AUC,-1.31
same,Potency,[2]; TFE3-RCC UOK109 viability,372 nM (active)
same,z-score,[2]; [5],-1.31
same,z-score,[2]; [6],-0.879
same,z-score,[2]; [7],-1.53
CC(C)(CO)[C@@H](O)C(=O)NCCC(=O)O,Z-AUC,[1],-0.0324 (inactive)
same,Z-AUC,[1]; [4],0.0769
same,Z-AUC,[1]; measured here: PEO4 Z-AUC,0.104
same,z-score,[2]; [5],1.12
same,z-score,[2]; [6],0.429
same,z-score,[2]; [7],-0.0311
Nc1ccc(-c2ccc3ncc4ccc(=O)n(-c5cccc(C(F)(F)F)c5)c4c3c2)cn1,Z-AUC,[1],-1.37 (inactive)
same,Z-AUC,[1]; [4],-2.21
same,Z-AUC,[1]; measured here: PEO4 Z-AUC,-1.55
same,Potency,[2]; TFE3-RCC UOK109 viability,3320 nM (active)
same,z-score,[2]; [5],-2.43
same,z-score,[2]; [6],-4.62
same,z-score,[2]; [7],-4.33
CCCCC(F)(F)[C@@]1(O)CC[C@H]2[C@H](CC(=O)[C@@H]2CCCCCCC(=O)O)O1,z-score,[2]; [5],0.852
same,z-score,[2]; [6],0.425
same,z-score,[2]; [7],0.602
CCCCC[C@H](O)C=C[C@H]1[C@H](O)CC(=O)[C@H]1CC=CCCCC(=O)O,Z-AUC,[1],1.09 (inactive)
same,Z-AUC,[1]; [4],0.516
same,Z-AUC,[1]; measured here: PEO4 Z-AUC,0.73
same,z-score,[2]; [5],1.12
same,z-score,[2]; [6],0.597
same,z-score,[2]; [7],0.962
CN1C(=O)C[C@H](C(=O)N[C@@H](Cc2cnc[nH]2)C(=O)N2CCC[C@@H]2C(N)=O)NC1=O,Z-AUC,[1],0.875 (inactive)
same,Z-AUC,[1]; [4],1.25
same,Z-AUC,[1]; measured here: PEO4 Z-AUC,1.02
same,z-score,[2]; [5],0.71
same,z-score,[2]; [6],0.308
same,z-score,[2]; [7],0.628
Cc1ccc(C(=O)N(CCCN)[C@@H](c2oc3cc(Cl)ccc3c(=O)c2Cc2ccccc2)C(C)C)cc1,Potency,[1],8710 nM (active)
same,Z-AUC,[1]; [4],-2.6
same,Z-AUC,[1]; measured here: PEO4 Z-AUC,-2.5
same,Potency,[2]; TFE3-RCC UOK109 viability,37200 nM (active)
same,z-score,[2]; [5],-1.98
same,z-score,[2]; [6],-1.71
same,z-score,[2]; [7],-2
N#Cc1c(N(CC(=O)O)CC(=O)O)sc(C(=O)O)c1CC(=O)O,Z-AUC,[1],0.439 (inactive)
same,Z-AUC,[1]; [4],0.76
same,Z-AUC,[1]; measured here: PEO4 Z-AUC,0.481
same,"activity, negative = inhibition",[3]; parasite line A,12.6% (inactive)
same,"activity, negative = inhibition",[3]; parasite line B,0.836% (inactive)
same,Potency,3D7,inactive
same,Potency,7G8,inactive
same,Potency,AA1029,inactive
same,Potency,AS120,inactive
same,Potency,ATS189,inactive
same,Potency,ATS95,inactive
same,Potency,C2A,inactive
same,outcome,CP185,inactive
same,outcome,CP191,inactive
same,Potency,CP192,inactive
same,Potency,CP194,inactive
same,Potency,CP201,inactive
same,Potency,CP211,inactive
same,Potency,CP215,inactive
same,Potency,CP217,inactive
same,Potency,CP237,inactive
same,Potency,CP238,inactive
C[C@@H]1C[C@H]2[C@@H]3CCC4=CC(=O)C=C[C@]4(C)[C@@]3(F)[C@@H](O)C[C@]2(C)[C@@]1(O)C(=O)CO,Z-AUC,[1],0.337 (inactive)
same,Z-AUC,[1]; [4],1.75
same,Z-AUC,[1]; measured here: PEO4 Z-AUC,0.58
same,z-score,[2]; [5],0.745
same,z-score,[2]; [6],0.108
same,z-score,[2]; [7],-1.45
CC(NCCc1ccc(O)cc1)C(O)c1ccc(O)cc1 (centres undefined),Z-AUC,[1],-0.504 (inactive)
same,Z-AUC,[1]; [4],0.762
same,Z-AUC,[1]; measured here: PEO4 Z-AUC,0.7
same,z-score,[2]; [5],0.72
same,z-score,[2]; [6],0.96
same,z-score,[2]; [7],2.38
CN(C)CCN(C)C(=O)c1ccc(NC(=O)Nc2ccc(-c3nc(N4CCOCC4)c4ccn(CC(F)(F)F)c4n3)cc2)cc1,Z-AUC,[1],-1.1 (inactive)
same,Z-AUC,[1]; [4],-1.35
same,Z-AUC,[1]; measured here: PEO4 Z-AUC,-1.82
same,Potency,[2]; TFE3-RCC UOK109 viability,1320 nM (active)
same,z-score,[2]; [5],-2.71
same,z-score,[2]; [6],-3.06
same,z-score,[2]; [7],-1.67
CCNC(=O)[C@H]1O[C@@H](n2cnc3c(N)nc(NCCc4ccc(CCC(=O)O)cc4)nc32)[C@H](O)[C@H]1O,z-score,[2]; [5],0.882
same,z-score,[2]; [6],0.527
same,z-score,[2]; [7],0.68
